Only a selection was taken, and the strongest signals are over-represented in it overall.
Assays:
Assay in all cases: glycan array binding signal (z-score within array); higher = stronger binding
Settings in all cases: glycan notation: IUPAC condensed, linker removed
[1] = biological target: GalNAc(b1-3)GalNAc
Method in brief: (§1)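 The binding signal is a Z-score computed within each array and averaged over linkers. Arrays of the same protein sequence at different concentrations or buffers were also averaged together. Data originate from 3228 arrays in the Consortium for Functional Glycomics database, kept only where the protein sequence was available.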

[2] = biological target: GalNAc(b1-4)GlcNAc(b1-3)GalNAc(b1-4)GlcNAc
Method in brief: as §1

[3] = biological target: Glc(b1-4)Glc
Method in brief: as §1

[4] = biological target: GlcA(b1-3)Gal
Method in brief: as §1

[5] = biological target: GlcA3S(b1-3)Gal(b1-4)GlcNAc(b1-3)Gal(b1-4)Glc
Method in brief: as §1

[6] = biological target: GlcNAc(a1-4)Gal(b1-4)GlcNAc(b1-3)Gal(b1-4)[Fuc(a1-3)]GlcNAc(b1-3)Gal(b1-4)[Fuc(a1-3)]GlcNAc
Method in brief: as §1

[7] = biological target: GlcNAc(b1-2)Gal(b1-3)GalNAc
Method in brief: as §1

[8] = biological target: GlcNAc(b1-2)Man(a1-3)[GlcNAc(b1-2)Man(a1-6)]Man(b1-4)GlcNAc(b1-4)GlcNAc
Method in brief: as §1

[9] = biological target: GlcNAc(b1-2)[GlcNAc(b1-4)]Man(a1-3)[GlcNAc(b1-4)][GlcNAc(b1-2)Man(a1-6)]Man(b1-4)GlcNAc(b1-4)GlcNAc
Method in brief: as §1

[10] = biological target: GlcNAc(b1-2)[GlcNAc(b1-6)]Man(a1-6)[GlcNAc(b1-2)Man(a1-3)]Man(b1-4)GlcNAc(b1-4)[Fuc(a1-6)]GlcNAc
Method in brief: as §1

[11] = biological target: GlcNAc(b1-3)Gal(b1-4)GlcNAc(b1-3)Gal(b1-4)GlcNAc(b1-2)Man(a1-3)[GlcNAc(b1-3)Gal(b1-4)GlcNAc(b1-3)Gal(b1-4)GlcNAc(b1-2)Man(a1-6)]Man(b1-4)GlcNAc(b1-4)[Fuc(a1-6)]GlcNAc
Method in brief: as §1

[12] = biological target: GlcNAc(b1-3)Gal(b1-4)GlcNAc(b1-3)Gal(b1-4)GlcNAc(b1-3)Gal(b1-4)GlcNAc(b1-3)Gal(b1-4)GlcNAc(b1-2)[GlcNAc(b1-3)Gal(b1-4)GlcNAc(b1-3)Gal(b1-4)GlcNAc(b1-3)Gal(b1-4)GlcNAc(b1-3)Gal(b1-4)GlcNAc(b1-6)]Man(a1-6)[GlcNAc(b1-3)Gal(b1-4)GlcNAc(b1-3)Gal(b1-4)GlcNAc(b1-3)Gal(b1-4)GlcNAc(b1-3)Gal(b1-4)GlcNAc(b1-2)Man(a1-3)]Man(b1-4)GlcNAc(b1-4)[Fuc(a1-6)]GlcNAc
Method in brief: as §1

[13] = biological target: GlcNAc(b1-3)[GlcNAc(b1-4)][GlcNAc(b1-6)]GlcNAc
Method in brief: as §1

[14] = biological target: GlcNAc(b1-4)GlcNAc(b1-4)GlcNAc(b1-4)GlcNAc(b1-4)GlcNAc
Method in brief: as §1

[15] = biological target: Man(a1-3)[Man(a1-6)]Man
Method in brief: as §1

[16] = biological target: Man(a1-3)[Man(a1-6)]Man(a1-6)[Man(a1-2)Man(a1-3)]Man(b1-4)GlcNAc(b1-4)GlcNAc
Method in brief: as §1

[17] = biological target: Neu5Ac(a2-3)Gal(b1-3)[Fuc(a1-4)]GlcNAc
Method in brief: as §1

[18] = biological target: Neu5Ac(a2-3)Gal(b1-3)]Neu5Ac(a2-3)Gal(b1-4)]GlcNAc
Method in brief: as §1

[19] = biological target: Neu5Ac(a2-3)Gal(b1-4)GlcNAc(b1-2)Man(a1-3)[GlcNAc(b1-4)][Neu5Ac(a2-3)Gal(b1-4)GlcNAc(b1-2)Man(a1-6)]Man(b1-4)GlcNAc(b1-4)GlcNAc
Method in brief: as §1

[20] = biological target: Neu5Ac(a2-3)Gal(b1-4)GlcNAc(b1-2)Man(a1-3)[Neu5Ac(a2-3)Gal(b1-4)GlcNAc(b1-2)Man(a1-6)]Man(b1-4)GlcNAc(b1-4)[Fuc(a1-6)]GlcNAc
Method in brief: as §1

[21] = biological target: Neu5Ac(a2-3)Gal(b1-4)GlcNAc(b1-3)Gal(b1-4)GlcNAc(b1-3)Gal(b1-4)GlcNAc
Method in brief: as §1

[22] = biological target: Neu5Ac(a2-3)Gal(b1-4)[Fuc(a1-3)]GlcNAc(b1-3)GalNAc
Method in brief: as §1

[23] = biological target: Neu5Ac(a2-8)Neu5Gc(a2-3)Gal(b1-4)GlcNAc
Method in brief: as §1

B1: PX9961KLbvu-535-38-535 (Bacteroides vulgatus) (protein)
chain: DKAYTDAESYTKGLHKIYSVWALSGQDGSSSSDISGLDAGNTALLRCWWTLQEQPTDEMKNAWNDAWCTEVNYMTWTTNKVEPIEGVYQRCMYIVALVNEFLKNIPNAPESIDKESYIAQARFNRAFAYYVLMDMFALPPFITEKNYSIEPAPLSREDLFNWIEAELNEIKPNLPSPRSEYGVADQAVASALLARMYLNAEIYTGKARYTECINACNEVIKAGYQLADNYADLFKADNGENPDTKKEIIYPIIFDGDKTQSWGMAAIIIGARGAEDKDVLLAHSGVDQGWAGFRATSNLVHLFDFQNDEEPKASEIQDKRGIFYDKGRSIDITSSVSGTFETEGWSVFKFSNLNSNGQPGKNTLWVDTDFPMFRLGDIYLMYAEAVARGGEGSKASAVEYINALRKRAYGDDKHNISENWLEENNFRNLLDERGRELYWEGIRRTDLVRFDLLTSGSYTWDFKGGINTGVGVNKRYNVYPIPVTDLTVNGNLQQNEGY
glycan array binding signal (z-score) [1]: -0.606
glycan array binding signal (z-score) [2]: -0.094
glycan array binding signal (z-score) [3]: -0.497
glycan array binding signal (z-score) [4]: -0.742
glycan array binding signal (z-score) [5]: -0.814
glycan array binding signal (z-score) [6]: 0.673
glycan array binding signal (z-score) [7]: 0.183
glycan array binding signal (z-score) [8]: -0.632
glycan array binding signal (z-score) [9]: 1.4
glycan array binding signal (z-score) [10]: 0.105
glycan array binding signal (z-score) [11]: 1.82
glycan array binding signal (z-score) [12]: 1.39
glycan array binding signal (z-score) [13]: -0.666
glycan array binding signal (z-score) [14]: -0.429
glycan array binding signal (z-score) [15]: -0.077
glycan array binding signal (z-score) [16]: 0.357
glycan array binding signal (z-score) [17]: 1.01
glycan array binding signal (z-score) [18]: -0.578
glycan array binding signal (z-score) [19]: -0.451
glycan array binding signal (z-score) [20]: 0.475
glycan array binding signal (z-score) [21]: -0.106
glycan array binding signal (z-score) [22]: 0.19
glycan array binding signal (z-score) [23]: 19.4
